About 7,900 targets were measured; listed, in parts, are those with a hit and a random draw of the rest. About 0.6% of all pairs of compound and target were hits.
Columns and labels:
Assay in all cases: log2 fold change, soluble protein after heating vs DMSO (PISA); higher = thermal stabilisation; K562 cells, 10 uM, 30 min; active = over 0.2 and 3.5 SD of the protein, either way, in both replicates (recomputed)
[1] = compound: NC(=O)Nc1cc(-c2cccc(F)c2)sc1C(=O)N[C@H]1CCCNC1
Procedure, shortened: (§1)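 K562 cells at 2×10^6 cells/mL were exposed to 10 μM compound for 30 min, then aliquots were heated for 3 min across 48°C-58°C, pooled, and extracted in PBS containing 0.5% NP-40 at 4°C. The supernatant after 21,000xg for 90 min was taken as soluble protein and measured by TMTpro 16plex LC-MS/MS with channel sums equalised. Thermal stability is reported relative to control samples, with values from duplicates. Fold changes are given on a log2 scale.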

[2] = compound: NC(=O)c1cnc(N[C@@H]2CCCC[C@@H]2N)nc1Nc1cccc(-n2nccn2)c1
Procedure, shortened: as §1

[3] = compound: NC1(c2ccc(-c3nc4ccn5c(=O)[nH]nc5c4cc3-c3ccccc3)cc2)CCC1
Procedure, shortened: as §1

[4] = compound: NCC(=O)Nc1ccc(-n2nc(C(F)(F)F)cc2-c2ccc3c(ccc4ccccc43)c2)cc1
Procedure, shortened: as §1

entinostat = compound: Nc1ccccc1NC(=O)c1ccc(CNC(=O)OCc2cccnc2)cc1 [entinostat]
Procedure, shortened: as §1

vorinostat = compound: O=C(CCCCCCC(=O)Nc1ccccc1)NO [vorinostat]
Procedure, shortened: as §1

citarinostat = compound: O=C(CCCCCCNC(=O)c1cnc(N(c2ccccc2)c2ccccc2Cl)nc1)NO [citarinostat]
Procedure, shortened: as §1

silmitasertib = compound: O=C(O)c1ccc2c(c1)nc(Nc1cccc(Cl)c1)c1ccncc12 [silmitasertib]
Procedure, shortened: as §1

[5] = compound: O=C1NC(=O)C(c2cnc3ccccn23)=C1c1cn2c3c(cc(F)cc13)CN(C(=O)N1CCCCC1)CC2
Procedure, shortened: as §1

[6] = compound: c1cc(OCCN2CCCCC2)cc(-c2n[nH]c3ccc(-c4nnc[nH]4)cc23)c1
Procedure, shortened: as §1

entospletinib = compound: c1cn2cc(-c3ccc4cn[nH]c4c3)nc(Nc3ccc(N4CCOCC4)cc3)c2n1 [entospletinib]
Procedure, shortened: as §1

Measured: log2 fold change

RAVER1 (UniProt E9PAU2)
inactive: [1] -0.063 | [2] -0.35 | [3] -0.1 | [4] -0.32 | entinostat 0.211 | vorinostat 0.207 | citarinostat 0.166 | silmitasertib -0.022 | [5] -0.244 | [6] -0.088 | entospletinib 0.073

RPS25 (UniProt P62851)
inactive: [1] -0.043 | [2] 0.071 | [3] 0.192 | [4] 0.053 | entinostat -0.072 | vorinostat 0.032 | citarinostat -0.066 | silmitasertib -0.061 | [5] 0.107 | [6] -0.052 | entospletinib 0.075

RPRD1B (UniProt Q9NQG5)
Sequence of UniProt Q9NQG5 (Q9NQG5 whole entry, looked up): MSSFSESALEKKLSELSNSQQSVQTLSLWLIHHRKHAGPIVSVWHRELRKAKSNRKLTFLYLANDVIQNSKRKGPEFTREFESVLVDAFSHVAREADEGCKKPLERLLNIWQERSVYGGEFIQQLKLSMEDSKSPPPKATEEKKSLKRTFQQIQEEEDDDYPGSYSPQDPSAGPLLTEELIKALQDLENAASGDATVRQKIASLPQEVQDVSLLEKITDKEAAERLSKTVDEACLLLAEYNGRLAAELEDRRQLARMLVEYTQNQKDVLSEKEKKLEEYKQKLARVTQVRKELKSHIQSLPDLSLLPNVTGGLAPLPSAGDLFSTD
inactive: [1] -0.058 | [2] -0.03 | [3] -0.087 | [4] -0.081 | entinostat 0.051 | vorinostat 0.049 | citarinostat 0.029 | silmitasertib 0.031 | [6] -0.049 | entospletinib 0.037
active: [5] -0.346

RBBP6 (UniProt Q7Z6E9)
inactive: [1] 0.028 | [2] -0.107 | [3] 0.089 | [4] -0.017 | entinostat -0.011 | vorinostat 0.081 | citarinostat 0.099 | silmitasertib 0.207 | [5] 0.112 | [6] -0.013 | entospletinib 0.077

RCN3 (UniProt Q96D15)
inactive: [1] -0.042 | [2] -0.027 | [3] 0.105 | [4] -0.013 | entinostat -0.027 | vorinostat -0.122 | citarinostat -0.063 | silmitasertib -0.002 | [5] -0.039 | [6] 0.12 | entospletinib -0.156

RDH10 (UniProt Q8IZV5)
inactive: [1] -0.033 | [2] -0.017 | [3] -0.016 | [4] 0.015 | entinostat 0.015 | vorinostat -0.069 | citarinostat -0.019 | silmitasertib -0.097 | [5] -0.039 | [6] 0.012 | entospletinib 0.03

SDHAF2 (UniProt Q9NX18)
Sequence of UniProt Q9NX18 (Q9NX18 whole entry, looked up): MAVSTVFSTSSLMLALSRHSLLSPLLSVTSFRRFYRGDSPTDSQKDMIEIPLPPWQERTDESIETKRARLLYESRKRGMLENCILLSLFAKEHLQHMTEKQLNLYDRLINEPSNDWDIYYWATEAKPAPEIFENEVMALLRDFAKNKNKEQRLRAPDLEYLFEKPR
inactive: [1] -0.005 | [2] 0.156 | [3] -0.089 | [4] -0.007 | entinostat -0.04 | vorinostat -0.156 | citarinostat -0.026 | silmitasertib -0.007 | [5] -0.101 | [6] -0.015 | entospletinib 0.001

RPL38 (UniProt P63173)
inactive: [1] -0.005 | [2] 0.022 | [3] 0.09 | [4] 0.024 | entinostat -0.022 | vorinostat 0.002 | citarinostat -0.003 | silmitasertib -0.008 | [5] 0 | [6] -0.094 | entospletinib -0.014

RTF2 (UniProt Q9BY42)
Sequence of UniProt Q9BY42 (Q9BY42 whole entry, looked up): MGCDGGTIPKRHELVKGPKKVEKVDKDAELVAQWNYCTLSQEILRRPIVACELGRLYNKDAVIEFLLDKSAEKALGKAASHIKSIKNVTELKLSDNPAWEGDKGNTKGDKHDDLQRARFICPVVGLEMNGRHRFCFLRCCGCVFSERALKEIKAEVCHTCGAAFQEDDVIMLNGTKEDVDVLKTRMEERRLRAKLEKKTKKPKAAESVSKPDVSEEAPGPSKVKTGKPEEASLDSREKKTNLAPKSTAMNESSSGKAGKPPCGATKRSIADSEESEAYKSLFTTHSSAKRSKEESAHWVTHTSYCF
inactive: [1] -0.134 | [2] 0.012 | [3] 0.124 | [4] -0.081 | entinostat -0.023 | vorinostat -0.062 | citarinostat 0.133 | silmitasertib 0.133 | [5] -0.189 | [6] 0.028 | entospletinib -0.069

RAB8B (UniProt Q92930)
Sequence of UniProt Q92930 (Q92930 whole entry, looked up): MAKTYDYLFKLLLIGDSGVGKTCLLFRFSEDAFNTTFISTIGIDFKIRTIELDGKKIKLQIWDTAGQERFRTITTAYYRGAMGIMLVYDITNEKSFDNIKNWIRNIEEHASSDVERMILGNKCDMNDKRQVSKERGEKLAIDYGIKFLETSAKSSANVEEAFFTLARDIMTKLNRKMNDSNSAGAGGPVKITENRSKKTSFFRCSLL
inactive: [1] 0.203 | [2] 0.017 | [3] -0.053 | [4] 0.2 | entinostat 0.116 | vorinostat 0.073 | citarinostat 0.03 | silmitasertib -0.049 | [5] -0.013 | [6] 0.093 | entospletinib -0.04

SCAMP2 (UniProt O15127)
Sequence of UniProt O15127 (O15127 whole entry, looked up): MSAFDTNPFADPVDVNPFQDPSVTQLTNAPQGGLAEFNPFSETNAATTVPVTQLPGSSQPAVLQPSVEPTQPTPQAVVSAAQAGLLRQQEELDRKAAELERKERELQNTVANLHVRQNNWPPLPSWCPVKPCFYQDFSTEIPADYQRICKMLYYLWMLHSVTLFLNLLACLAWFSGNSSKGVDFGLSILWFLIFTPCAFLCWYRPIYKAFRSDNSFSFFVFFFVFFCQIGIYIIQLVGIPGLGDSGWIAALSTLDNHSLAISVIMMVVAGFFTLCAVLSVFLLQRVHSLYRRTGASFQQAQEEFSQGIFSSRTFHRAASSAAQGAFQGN
inactive: [1] -0.007 | [2] 0.168 | [3] 0.001 | [4] 0.029 | entinostat -0.001 | vorinostat -0.027 | citarinostat 0.189 | silmitasertib -0.002 | [5] 0.109 | [6] -0.065 | entospletinib -0.078

SCPEP1 (UniProt Q9HB40)
Sequence of UniProt Q9HB40 (Q9HB40 whole entry, looked up): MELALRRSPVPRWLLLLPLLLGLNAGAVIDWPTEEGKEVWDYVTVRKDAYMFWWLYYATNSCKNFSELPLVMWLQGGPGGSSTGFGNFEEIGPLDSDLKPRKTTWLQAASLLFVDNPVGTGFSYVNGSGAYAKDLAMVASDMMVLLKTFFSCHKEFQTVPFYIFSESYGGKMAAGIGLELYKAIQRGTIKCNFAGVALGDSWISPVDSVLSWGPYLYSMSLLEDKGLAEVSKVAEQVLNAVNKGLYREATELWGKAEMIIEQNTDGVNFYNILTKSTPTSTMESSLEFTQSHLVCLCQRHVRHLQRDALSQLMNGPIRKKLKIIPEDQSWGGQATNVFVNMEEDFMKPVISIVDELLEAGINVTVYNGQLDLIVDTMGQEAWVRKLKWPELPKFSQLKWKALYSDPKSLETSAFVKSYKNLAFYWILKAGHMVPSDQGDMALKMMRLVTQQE
active: [3] -0.314
inactive: [1] 0.036 | [2] 0.001 | [4] 0.008 | entinostat 0.023 | vorinostat -0.037 | citarinostat -0.043 | silmitasertib 0.003 | [5] 0.024 | [6] 0.022 | entospletinib 0.004

RPS2 (UniProt P15880)
inactive: [1] 0.035 | [2] 0.081 | [3] 0.195 | [4] 0.089 | entinostat -0.036 | vorinostat 0.001 | citarinostat -0.079 | silmitasertib 0.01 | [5] 0.086 | [6] -0.189 | entospletinib 0.08

RDH13 (UniProt Q8NBN7)
inactive: [1] -0.038 | [2] -0.049 | [3] -0.064 | [4] -0.055 | entinostat -0.032 | vorinostat 0.002 | citarinostat 0.029 | silmitasertib -0.013 | [5] -0.029 | [6] -0.02 | entospletinib -0.009

RNF14 (UniProt Q9UBS8)
inactive: [1] -0.016 | [2] -0.054 | [3] -0.157 | [4] 0.008 | entinostat 0.037 | vorinostat 0.021 | citarinostat -0.006 | silmitasertib 0.003 | [5] -0.127 | [6] -0.007 | entospletinib 0.035

SEC23A (UniProt Q15436)
Sequence of UniProt Q15436 (Q15436 whole entry, looked up): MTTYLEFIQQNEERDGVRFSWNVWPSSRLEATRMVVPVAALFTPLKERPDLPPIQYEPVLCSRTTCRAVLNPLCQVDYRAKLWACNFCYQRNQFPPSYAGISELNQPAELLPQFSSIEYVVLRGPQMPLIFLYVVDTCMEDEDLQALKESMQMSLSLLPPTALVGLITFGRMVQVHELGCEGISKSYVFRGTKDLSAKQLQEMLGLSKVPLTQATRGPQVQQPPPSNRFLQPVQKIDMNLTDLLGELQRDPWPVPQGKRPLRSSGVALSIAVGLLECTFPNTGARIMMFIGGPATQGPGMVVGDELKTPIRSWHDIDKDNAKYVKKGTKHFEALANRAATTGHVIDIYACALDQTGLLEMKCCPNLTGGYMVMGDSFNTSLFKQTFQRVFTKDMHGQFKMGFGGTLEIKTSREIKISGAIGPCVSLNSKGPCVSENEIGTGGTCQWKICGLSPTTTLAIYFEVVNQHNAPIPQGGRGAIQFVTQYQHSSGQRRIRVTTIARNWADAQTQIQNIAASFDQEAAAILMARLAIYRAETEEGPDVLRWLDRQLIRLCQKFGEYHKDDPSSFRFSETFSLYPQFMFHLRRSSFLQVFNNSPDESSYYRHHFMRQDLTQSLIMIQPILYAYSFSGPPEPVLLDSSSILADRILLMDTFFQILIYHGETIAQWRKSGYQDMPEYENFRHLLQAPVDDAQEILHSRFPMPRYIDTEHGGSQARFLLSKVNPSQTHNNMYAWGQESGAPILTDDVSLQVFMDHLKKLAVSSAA
inactive: [1] -0.004 | [2] 0.064 | [3] -0.066 | [4] -0.015 | entinostat -0.035 | vorinostat -0.02 | citarinostat -0.044 | silmitasertib 0.011 | [5] 0.024 | [6] -0.097 | entospletinib 0.106

RPS9 (UniProt P46781)
inactive: [1] 0.07 | [2] 0.127 | [3] 0.202 | [4] 0.073 | entinostat -0.058 | vorinostat -0.007 | citarinostat -0.058 | silmitasertib 0.007 | [5] 0.076 | [6] -0.152 | entospletinib 0.042

SEC24A (UniProt O95486)
Sequence of UniProt O95486 (O95486 whole entry, looked up): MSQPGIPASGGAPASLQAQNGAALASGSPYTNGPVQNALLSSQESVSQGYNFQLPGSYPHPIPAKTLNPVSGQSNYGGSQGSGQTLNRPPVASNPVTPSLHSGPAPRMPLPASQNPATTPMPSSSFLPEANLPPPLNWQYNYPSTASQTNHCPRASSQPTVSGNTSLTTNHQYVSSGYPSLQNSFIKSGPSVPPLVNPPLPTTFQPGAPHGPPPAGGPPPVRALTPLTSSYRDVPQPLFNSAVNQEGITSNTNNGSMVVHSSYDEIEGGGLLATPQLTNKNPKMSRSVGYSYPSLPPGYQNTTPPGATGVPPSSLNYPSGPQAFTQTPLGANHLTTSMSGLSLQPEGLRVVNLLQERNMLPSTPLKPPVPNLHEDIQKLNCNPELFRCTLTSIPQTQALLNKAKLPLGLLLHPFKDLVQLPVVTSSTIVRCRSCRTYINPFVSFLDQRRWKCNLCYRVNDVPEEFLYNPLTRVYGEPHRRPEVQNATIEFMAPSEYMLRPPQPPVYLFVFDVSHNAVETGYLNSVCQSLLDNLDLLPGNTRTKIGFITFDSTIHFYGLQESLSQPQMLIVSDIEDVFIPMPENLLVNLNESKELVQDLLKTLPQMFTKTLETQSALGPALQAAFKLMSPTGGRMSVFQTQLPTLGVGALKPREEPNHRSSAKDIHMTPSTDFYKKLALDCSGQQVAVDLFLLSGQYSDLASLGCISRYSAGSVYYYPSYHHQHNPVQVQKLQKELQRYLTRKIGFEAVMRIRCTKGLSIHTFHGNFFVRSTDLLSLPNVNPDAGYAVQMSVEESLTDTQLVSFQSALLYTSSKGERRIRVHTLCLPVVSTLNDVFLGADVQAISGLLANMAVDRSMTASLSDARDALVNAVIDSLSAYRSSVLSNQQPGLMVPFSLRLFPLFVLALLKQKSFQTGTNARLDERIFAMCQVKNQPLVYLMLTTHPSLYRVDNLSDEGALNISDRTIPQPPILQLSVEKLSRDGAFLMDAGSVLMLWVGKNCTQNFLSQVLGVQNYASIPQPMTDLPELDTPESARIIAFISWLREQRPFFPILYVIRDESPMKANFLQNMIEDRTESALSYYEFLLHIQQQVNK
inactive: [1] -0.015 | [2] 0 | [3] -0.108 | [4] -0.016 | entinostat 0.016 | vorinostat 0.078 | citarinostat 0 | silmitasertib 0.02 | [5] -0.092 | [6] -0.013 | entospletinib 0.024

SDCBP (UniProt O00560)
Sequence of UniProt O00560 (O00560 whole entry, looked up): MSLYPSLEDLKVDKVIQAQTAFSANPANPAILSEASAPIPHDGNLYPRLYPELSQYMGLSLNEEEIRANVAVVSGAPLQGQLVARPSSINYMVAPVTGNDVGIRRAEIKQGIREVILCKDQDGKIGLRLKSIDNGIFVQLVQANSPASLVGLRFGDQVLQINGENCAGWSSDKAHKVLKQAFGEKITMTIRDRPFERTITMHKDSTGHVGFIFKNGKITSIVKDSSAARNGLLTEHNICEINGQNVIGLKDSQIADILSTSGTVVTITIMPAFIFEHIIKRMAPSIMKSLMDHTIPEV
inactive: [1] -0.027 | [2] -0.017 | [3] -0.207 | [4] -0.189 | entinostat 0.007 | vorinostat 0.063 | citarinostat -0.014 | silmitasertib 0.073 | [5] 0.028 | [6] -0.08 | entospletinib 0.115

RB1 (UniProt P06400)
active: [5] -0.241
inactive: [1] 0.11 | [2] -0.133 | [3] -0.072 | [4] -0.01 | entinostat 0.015 | vorinostat 0.05 | citarinostat 0.039 | silmitasertib 0.039 | [6] -0.038 | entospletinib 0.037

RAB3IL1 (UniProt Q8TBN0)
Sequence of UniProt Q8TBN0 (Q8TBN0 whole entry, looked up): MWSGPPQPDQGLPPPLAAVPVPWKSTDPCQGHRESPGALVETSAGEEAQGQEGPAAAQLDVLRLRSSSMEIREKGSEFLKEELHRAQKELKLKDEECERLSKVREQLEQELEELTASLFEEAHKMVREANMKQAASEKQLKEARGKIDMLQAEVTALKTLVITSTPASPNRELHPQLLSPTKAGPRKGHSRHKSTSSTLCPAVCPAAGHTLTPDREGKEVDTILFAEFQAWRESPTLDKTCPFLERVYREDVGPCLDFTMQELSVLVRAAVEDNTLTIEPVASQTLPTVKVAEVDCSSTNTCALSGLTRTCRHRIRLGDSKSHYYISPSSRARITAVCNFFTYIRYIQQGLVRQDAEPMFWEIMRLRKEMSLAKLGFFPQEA
inactive: [1] 0.041 | [2] -0.011 | [3] -0.025 | [4] -0.046 | entinostat -0.019 | vorinostat -0.032 | citarinostat 0.035 | silmitasertib 0.053 | [5] -0.038 | [6] 0.008 | entospletinib 0.005

RAB3GAP2 (UniProt Q9H2M9)
inactive: [1] -0.049 | [2] -0.067 | [3] -0.089 | [4] -0.04 | entinostat 0.057 | vorinostat 0.106 | citarinostat 0.089 | silmitasertib 0.095 | [5] 0.099 | [6] -0.065 | entospletinib 0.091

RBM27 (UniProt Q9P2N5)
inactive: [1] -0.151 | [2] -0.015 | [3] -0.058 | [4] -0.042 | entinostat 0.044 | vorinostat 0.125 | citarinostat 0.04 | silmitasertib -0.078 | [5] -0.056 | [6] -0.064 | entospletinib 0.054

RBM17 (UniProt Q96I25)
inactive: [1] 0.021 | [2] 0.037 | [3] 0.003 | [4] -0.07 | entinostat 0.08 | vorinostat 0.092 | citarinostat 0.056 | silmitasertib 0.036 | [5] 0.027 | [6] -0.127 | entospletinib -0.007

RAP1GDS1 isoform 5 (UniProt P52306)
Sequence of UniProt P52306 (P52306 whole entry, looked up): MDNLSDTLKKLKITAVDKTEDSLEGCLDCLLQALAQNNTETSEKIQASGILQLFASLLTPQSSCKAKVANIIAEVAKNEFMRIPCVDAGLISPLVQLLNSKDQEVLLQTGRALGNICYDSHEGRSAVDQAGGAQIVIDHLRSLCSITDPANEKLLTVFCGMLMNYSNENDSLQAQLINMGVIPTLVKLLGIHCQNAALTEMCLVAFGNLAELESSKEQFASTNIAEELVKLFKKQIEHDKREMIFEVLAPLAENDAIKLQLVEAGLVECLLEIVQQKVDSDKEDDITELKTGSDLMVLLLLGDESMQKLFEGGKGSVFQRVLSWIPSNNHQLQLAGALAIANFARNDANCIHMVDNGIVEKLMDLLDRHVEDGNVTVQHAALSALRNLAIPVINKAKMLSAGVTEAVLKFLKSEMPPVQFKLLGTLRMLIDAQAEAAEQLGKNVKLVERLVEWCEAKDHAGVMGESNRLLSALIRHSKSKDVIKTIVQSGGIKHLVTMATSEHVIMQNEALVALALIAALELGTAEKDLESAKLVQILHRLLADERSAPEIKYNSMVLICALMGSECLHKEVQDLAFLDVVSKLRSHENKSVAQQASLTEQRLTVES
inactive: [1] -0.059 | [2] -0.069 | [3] -0.181 | [4] -0.117 | entinostat 0.027 | vorinostat 0.119 | citarinostat 0.2 | silmitasertib 0.087 | [5] -0.049 | [6] -0.002 | entospletinib -0.025

Reference: the supplement of paper PMC10849652
